In all, about 340,000 compounds went through this assay and about 6,400 (1.9%) were called active. About 4% were inconclusive and are not listed. This excerpt belongs to a sample that is enriched for actives. Values without a mark were called inactive. Calls follow the shape of the dose curve; as a rule, active = well fitted falling curve with a large enough effect; inconclusive = small, poorly fitted or top-dose-only effect; inactive = no such curve, though single readings can be large or run the other way.
Each compound was assayed against ATP-dependent Clp protease proteolytic subunit (Bacillus subtilis (strain 168)) (UniProt P80244) (assay: qHTS Assay for Activators of ClpP). Conditions: purified B. subtilis ClpP, FRET peptide cleavage, 20 min; series mostly up to 57.5 µM; activity change, negative = active: at the top concentration.
Outline: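 ClpP 10 microg/mL final, pH 8 Tris/KCl buffer with BSA, glycerol, Tween-20; compound pinned in; FRET-FV substrate; RT 20 min; Ex320/Em430; ΔFRET vs ADEP 5.8 microM, DMSO, no enzyme.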
Also: the source files actives as falling curves though it sought activators and does not explain the sign; nearly all actives have a fitted effect of over 65% in size.
Potency is read from the fitted curve at half-maximal effect.

Sequence of ATP-dependent Clp protease proteolytic subunit (Bacillus subtilis (strain 168)) (P80244 whole entry, looked up): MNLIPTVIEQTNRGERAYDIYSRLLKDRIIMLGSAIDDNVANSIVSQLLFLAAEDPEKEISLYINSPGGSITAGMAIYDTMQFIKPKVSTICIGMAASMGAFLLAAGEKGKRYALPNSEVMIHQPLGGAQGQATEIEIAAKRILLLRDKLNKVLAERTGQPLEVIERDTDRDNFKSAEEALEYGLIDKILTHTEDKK

SMILES | Potency | activity change, negative = active [%]
CCC(C)(C)NC(=O)C(c1cccn1C)N(Cc1ccc(C)cc1)C(=O)Cn1nnc2ccccc21 (stereo not given) | 31.6 µM (active) | –
CC(C)C(C)NC(=O)COc1ncnc2ccccc12 (stereo not given) | 11.2 µM (active) | –
O=C(COC(=O)C1(c2ccc(F)cc2)CCCC1)N1CCNC1=O | – | -1.05
COc1ccccc1CC(=O)Nc1ccc(F)cc1F | – | 2.38
Cc1ccccc1S(=O)(=O)N1[C@@H](c2cccc(Cl)c2)C(C(=O)OC(C)(C)C)=CC[C@H]1c1ccc(Cl)cc1 | – | -4.28
SCc1nc2ccc(Cl)cc2[nH]1 | – | -5.53
COc1ccc(/C=C/c2ccnc3ccccc23)cc1OC | – | -11.4
CC(c1ccco1)N(C(=O)c1ccc(S(=O)(=O)N2CCCCC2)cc1)c1ccccn1 (stereo not given) | – | -0.1
O=Cc1c(NCCCN2CCCC2=O)c2ccccc2[nH]c1=O | – | 1.69
Clc1ccc(Cc2nnc(-c3cccs3)o2)cc1 | – | -4.92
COC(=O)[C@@]12C[C@@H](CC(=O)NCc3cccc(C(F)(F)F)c3)C(=O)N(Cc3ccco3)C1=CCC(C)(C)C2 | – | 1.62
CCN1CCCC1CNC(=O)c1cc2cc(OC)c(OC)cc2[nH]1 (stereo not given) | – | 3.65
COCCNc1nc(-c2ccccc2)nc2c1oc1ccccc12 | – | -0.339
COc1cccc(-c2cc3nc(NCc4ccccc4OC)n(C)c(=O)c3s2)c1 | – | 4.47
CCOC(=O)C1=CC[C@@H](c2ccncc2)N(S(=O)(=O)c2ccc(C)cc2)C1 | – | 0.521
O=C(CC1Nc2ccccc2NC1=O)Nc1ccccc1 (stereo not given) | – | -1.78
CSc1ccc(-c2c(C#N)c(N)nc3c2c(C)nn3-c2ccccc2)cc1 | 22.4 µM (active) | –
O=C(CSc1nnc(-c2ccoc2)o1)N1CCOCC1 | – | -2.09
Cc1nc(C(=O)NCc2ccccc2)sc1C1(C)CC(c2cccnc2)=NO1 (stereo not given) | – | -0.0404
Cc1nn(-c2ccccn2)c2c1C(c1ccncc1)C1=C(CC(C)(C)CC1=O)N2 (stereo not given) | 31.6 µM (active) | –
N#Cc1ccc[n+](CC(=O)c2ccc(F)cc2)c1 | – | 0.138
COCCCNC(=O)Cn1cc(C(=O)C2CC2)c2ccccc21 | – | 0.52
CC(C)c1ccc(OCC(O)Cn2cnc3ccccc32)cc1 (stereo not given) | 28.2 µM (active) | –
Cc1ccc(S(=O)(=O)NN=C2CC(C)(C)CC(=O)C2(C)C)cc1 | – | -0.103
COc1ccc2c(C)c(CCC(=O)NCc3ccc(OC)c(OC)c3)c(=O)oc2c1 | – | 4.37
CCOCCCNc1c(CC)c(C)c(C#N)c2nc3ccccc3n12 | – | -12.5
C=C1C=C(C)n2ncc(C(=O)Nc3ccccc3O)c2N1 | – | -5.9
COc1cccc(/C=N/NC(=O)CNC(=O)c2ccc(S(=O)(=O)N3CCOCC3)cc2)c1OC | 31.6 µM (active) | –

SMILES | Potency | activity change, negative = active [%]
Cc1cc(C)cc(C(=O)NCCN2CCOCC2)c1 | – | 0.816
Cc1cc(OCC(=O)Nc2nccs2)c2c(C)c(C)c(=O)oc2c1 | 31.6 µM (active) | –
Cc1ccc(-c2nn(-c3ccccc3)cc2CN(Cc2ccccc2)C(=O)CCC(=O)O)o1 | 22.4 µM (active) | –
CC1=C(C(=O)N2CCOCC2)CC(CC(=O)NCc2cccs2)C(=O)N1CCCN1CCCC1=O (stereo not given) | – | -0.996
CCOC(=O)CSc1nnc(CNC(=O)c2cccs2)n1-c1ccccc1 | 10 µM (active) | –
CCOC(=O)c1c(NC(=O)COc2cc(C)ccc2C(C)C)sc(C)c1C | – | -8.6
CCOc1ccc(C2=CC(c3ccccc3)n3ncnc3N2)cc1 (stereo not given) | – | 4.25
Cc1cc(OCC(=O)NCC(O)c2ccccc2)c2c(C)c(C)c(=O)oc2c1 (stereo not given) | – | 3.71
Nc1ccc2nn(-c3ccc(Cl)cc3)nc2c1 | – | 7.76
COc1ccc(NC(=O)CCCOc2ccc(C(C)=O)cc2)cc1S(=O)(=O)N1CCCCC1 | – | 1.57
Nc1ncnc2c1ncn2[C@@H]1O[C@H](CNC(=O)[C@H](N)Cc2cccnc2)[C@@H](O)[C@H]1O | – | -0.917
Cc1ccc(Cn2cc(CN3CC(N4CCN(C)CC4)CS3(=O)=O)nn2)cc1 (stereo not given) | – | -0.127
Cc1cccc(C)c1NC(=O)C(c1cccc(F)c1)N1CCN(C)CC1 (stereo not given) | – | -0.808
COc1ccc(CN(Cc2ccccc2)C(=O)c2ccc(O)cc2)cc1COc1ccc(NC(C)=O)cc1 | – | -5.22
O=C(Nc1ccccc1-c1nnn(CC(=O)N2CCN(c3ccccc3)CC2)n1)c1cccs1 | – | -19.7
Cc1cc(NC(=O)CN2CCCC(C)C2)n(-c2nc3ccccc3s2)n1 (stereo not given) | 17.8 µM (active) | –
Cc1cccc(-n2c(N)c(C(=O)N3CCN(C)CC3)sc2=S)c1 | 17.8 µM (active) | –
OC[C@@H]1CN(Cc2ccc(-c3ccccc3)cc2)C[C@H](n2cnc3c(NC4CCCC4)ncnc32)O1 | – | -2.78
Cc1noc(C)c1S(=O)(=O)N(C)C[C@H]1OCCCC[C@@H](C)Oc2ccc(NC(=O)CCCN(C)C)cc2C(=O)N([C@H](C)CO)C[C@@H]1C | – | 0.472
COC(=O)Cc1cc(=O)oc2c(C)c(O)ccc12 | 15.8 µM (active) | –
Cc1ccc(C2=NN(C(=O)COc3ncnc4ccccc34)C(c3ccco3)C2)cc1 (stereo not given) | – | 0.222
OC[C@@H]1CN(Cc2cccs2)C[C@H](n2cnc3c(Nc4ccccc4)ncnc32)O1 | – | -29.3
COc1ccc(C2OC(CCc3ccccc3)Cc3[nH]c(=S)[nH]c(=O)c32)cc1 (stereo not given) | – | 4.97
Cc1nc2ccc(NC(=O)C3CCCCC3)cc2s1 | – | -1.11
O=C(NCc1cccnc1)Nc1ccccc1F | – | -1.06
COC(=O)c1cnn2c(C(F)(F)F)cc(-c3ccco3)nc12 | 28.2 µM (active) | –
CC(C)C[C@H]1CNC(=S)N1C[C@H]1CCCN1C[C@H](Cc1ccc(O)cc1)N1C[C@H](Cc2ccc(O)cc2)N(CC2CCCCC2)C1=S | – | 1.83

Reference: PubChem BioAssay AID651965 (National Center for Advancing Translational Sciences (NCATS), 2013)
